Measured values reported in ChEMBL document CHEMBL4513216, “Probing the Open Global Health Chemical Diversity Library for Multistage-Active Starting Points for Next-Generation Antimalarials” (ACS Infect Dis, 2020).
Screen size: about 68,000 compounds; about 2,700 (4%) showed an effect of 50% or more. For the sample, strong results were picked, then their nearest neighbours and some compounds at random.

tested on: Plasmodium berghei; assay: Screen against P. berghei liver stage (PbLuc), transformed with Luciferase, at 2uM; type: functional, HepG2; conditions: tested at 2 uM

Going from `CNC(=O)C1CCCN(c2nc(-c3ccco3)nc3c2CCNCC3)C1` (stereo not given) to `O=C(C1CCCN(C2CCOCC2)C1)N1Cc2ccccc2C1` (stereo not given), the INHIBITION falls from -44.93% to -45.79%.

Going from `CCS(=O)(=O)NC1CCCN(Cc2ccn(C)c(=O)c2)C1` (stereo not given) to `CNS(=O)(=O)CCCN1CCCN(Cc2ccccc2)CC1C` (stereo not given), the INHIBITION rises from -21.09% to 32.03%.

First: CCc1nnsc1C(=O)NC1CCN(c2ccccn2)CC1
Second: CCc1nnsc1C(=O)NC1CCN(CCOc2ccc(Br)cc2)CC1
The INHIBITION of the first is lower: 11.97% for the first, 62.51% for the second.

Going from `Cc1nc(C(=O)NC2CCN(CCOc3ccc(Br)cc3)CC2)cs1` to `Cc1ncc(C(=O)NC2CCN(CCOc3ccc(Br)cc3)CC2)s1`, the INHIBITION rises from 31.51% to 60.13%.

First: CN1CCCC1CNC(=O)CCOc1ccc(Br)cc1 (stereo not given)
Second: Cc1ccc(OCCN(C)Cc2nc3c(cnn3C)c(=O)[nH]2)cc1
The INHIBITION of the first is lower: -80.31% for the first, 78.42% for the second.

Going from `Cc1ncsc1C(=O)NC1CCN(CCC(N)=O)CC1` to `NC(=O)CC1CCN(C(=O)NCCc2ccc(Cl)s2)CC1`, the INHIBITION rises from -7.02% to 15.47%.

First: COCC[C@]1(O)CCN(Cc2nc(C)c(C)s2)C[C@H]1C
Second: COC[C@]1(O)CCN(Cc2ccc(N(C)C)nc2)CC1(C)C
The INHIBITION of the first is lower: 11.48% for the first, 32.21% for the second.

Going from `CCCC(C)NCc1cnc(-c2cccc(C)c2)nc1` (stereo not given) to `Cc1cccc(-c2ncc(CNC(C)CO)cn2)c1` (stereo not given), the INHIBITION falls from 56.47% to -53.16%.

Going from `Cc1cccc(-c2ncc(CNC(C)Cc3ccncc3)cn2)c1` (stereo not given) to `Cc1nccn1-c1ccc(C(C)NCc2cccn2C)cc1` (stereo not given), the INHIBITION falls from 24.23% to -28.15%.

First: CCCS(=O)(=O)N1CC[C@H]2O[C@@H](c3nc(C)no3)CC[C@H]21
Second: CSCC(=O)N1CCCC1c1noc(C2CC2)n1 (stereo not given)
The INHIBITION of the first is lower: -71.5% for the first, 27.44% for the second.

First: COc1cccc(CNc2c(C)cnc3c2c(=O)n(C)c(=O)n3C)c1
Second: Cc1cnc2c(c1NCc1cccnc1)c(=O)n(C)c(=O)n2C
The INHIBITION of the first is lower: -9.49% for the first, 63.23% for the second.

First: Cc1cnc2c(c1NCc1ccncc1)c(=O)n(C)c(=O)n2C
Second: NC(=O)CCn1cc(CNCCCc2ccncc2)c2ccccc21
The INHIBITION of the first is higher: 29.42% for the first, 3.49% for the second.

First: CC1CN(Cc2ccccc2)CCCN1CCS(C)(=O)=O (stereo not given)
Second: CC1CN(Cc2ccccc2)CCCN1CCCS(C)(=O)=O (stereo not given)
The INHIBITION of the first is lower: -7.07% for the first, 53.99% for the second.

Compared with `CC(NC(=O)CCCOc1ccccc1Cl)c1ccncc1` (stereo not given), `Cc1ccc(C(C)NCc2cn(CCC(N)=O)c3ccccc23)cc1C` (stereo not given) is higher in INHIBITION: -37.84% for the first, 61.63% for the second.

First: CCOC(=O)C1(Cc2ccccc2-c2ccccc2OC)CCNCC1
Second: NC(=O)CCn1cc(CNCCCc2ccccc2O)c2ccccc21
The INHIBITION of the first is lower: 29.68% for the first, 57.34% for the second.

Going from `CCn1c(N)nc2cc(C(=O)N3CCC(N4CCCC4)CC3)cnc21` to `CCn1c(N)nc2cc(C(=O)N3CCCN(C)CC3)cnc21`, the INHIBITION rises from -12.08% to 63.1%.

First: CCn1c(N)nc2cc(C(=O)N3CCCOCC3)cnc21
Second: CCc1cc(CN(C)C(=O)c2cnc3c(c2)nc(N)n3CC)on1
The INHIBITION of the first is higher: 40.47% for the first, 6.85% for the second.

First: CCn1c(N)nc2cc(C(=O)N(C)Cc3cc(C(C)(C)C)n[nH]3)cnc21
Second: CCc1ccc(CN(C)C(=O)c2cnc3c(c2)nc(N)n3CC)nc1
The INHIBITION of the first is higher: 58.17% for the first, 17.5% for the second.

Going from `Cc1cnnn1Cc1nnn2c1CN(Cc1cccs1)CCC2` to `CN(Cc1nc2ccccc2o1)C1CCCN(c2cccnn2)C1` (stereo not given), the INHIBITION falls from 12.29% to -16.72%.

First: COc1cccc2c1OCC(CNC(=O)Cc1csc(C(C)=O)c1)C2 (stereo not given)
Second: CCc1cc(=O)n(CC(=O)NCC2CCCO2)c(-c2cccc(F)c2)n1 (stereo not given)
The INHIBITION of the first is lower: 19.13% for the first, 23.65% for the second.

First: CN1CCC(c2cccc(-c3ccc(C(=O)O)cc3)n2)CC1
Second: Fc1cccc(CN2CCC(c3cc4ncccc4cn3)CC2)c1F
The INHIBITION of the first is lower: -39.93% for the first, -27.12% for the second.

First: CCC(C)N(Cc1ccsc1)C(=O)c1ccc2[nH]nnc2c1 (stereo not given)
Second: CCC(C)N(Cc1ccsc1)C(=O)c1ccc(CO)cc1 (stereo not given)
The INHIBITION of the first is lower: 38.24% for the first, 52.98% for the second.

Compared with `CCC(CO)N(Cc1ccc(C(=O)O)cc1)Cc1ccsc1` (stereo not given), `Cc1cccc(CN2C[C@@H]3CN(C(=O)c4ccsc4)C[C@@H]3C2=O)n1` is lower in INHIBITION: 2.17% for the first, -23.78% for the second.

Going from `CNc1oc(-c2cc(S(=O)(=O)N3CCCCCC3)c(C)o2)nc1C#N` to `CNc1oc(-c2cc(S(=O)(=O)N3CCCC3)c(C)o2)nc1C#N`, the INHIBITION falls from 5.96% to -49.59%.

Going from `Cc1oc(-c2nc(C#N)c(NC(C)(C)C)o2)cc1S(=O)(=O)N1CCCC1` to `Cn1ncc2c(=O)[nH]c(CN3CCCC3CC(C)(C)C)nc21` (stereo not given), the INHIBITION rises from 58.42% to 70.27%.

First: Cc1cnc(N2CC[C@@H]3O[C@@H](COCc4ccccn4)CC[C@@H]32)nc1
Second: O=C(C1=CCCC1)N1C[C@H](OCc2cccnc2)[C@H]2OCCC[C@H]21
The INHIBITION of the first is lower: -7.26% for the first, 31.46% for the second.

Going from `CN(CCCOc1ccc(F)cc1)Cc1nc2c(cnn2C)c(=O)[nH]1` to `CN(CCCOc1ccccc1)Cc1nc2c(cnn2C)c(=O)[nH]1`, the INHIBITION rises from -45.72% to -31.57%.

Going from `COc1ccc2c(c1)CCN2Cc1nc2c(cnn2C)c(=O)[nH]1` to `COc1ccc2c(c1)CCCN2Cc1nc2c(cnn2C)c(=O)[nH]1`, the INHIBITION falls from 52.17% to -70.71%.

Going from `Cn1ncc2c(=O)[nH]c(CN3CCCC3CC3CCCCC3)nc21` (stereo not given) to `CCC1CCCCN1Cc1nc2c(cnn2C)c(=O)[nH]1` (stereo not given), the INHIBITION falls from -5.15% to -31.57%.

Going from `COc1ccc2c(c1)CN(Cc1nc3c(cnn3C)c(=O)[nH]1)CC2` to `COc1ccc(OCCN(C)Cc2nc3c(cnn3C)c(=O)[nH]2)cc1`, the INHIBITION rises from 27.55% to 72.31%.

First: COCCCN(C)Cc1nc2c(cnn2C)c(=O)[nH]1
Second: CCC(C)N(CCOC)Cc1nc2c(cnn2C)c(=O)[nH]1 (stereo not given)
The INHIBITION of the first is lower: -135.87% for the first, 29.19% for the second.

Going from `CN(CCOc1cccc(F)c1)Cc1nc2c(cnn2C)c(=O)[nH]1` to `CN(Cc1nc2c(cnn2C)c(=O)[nH]1)Cc1ccco1`, the INHIBITION falls from 47.87% to 27.5%.

Going from `CSc1cccc(CN(C)C(=O)Nc2nc(C)n(C)n2)c1` to `Cc1ccc(C(C)N(C)Cc2nc3c(cnn3C)c(=O)[nH]2)cc1` (stereo not given), the INHIBITION rises from 4.12% to 28.65%.

First: Cc1cc(C)n(CC(C)NC(=O)C2(c3ccccc3F)CC2)n1 (stereo not given)
Second: Cc1cc(C)n(C2CCCN(C(=O)c3cccc4[nH]ncc34)C2)n1 (stereo not given)
The INHIBITION of the first is lower: -45.89% for the first, -15.33% for the second.

Compared with `O=C(CCN1CCCCO1)N1CCC(CO)(CCc2ccccc2)CC1`, `CCCN1CCN(Cc2cn(CCC(N)=O)c3ccccc23)CC1` is higher in INHIBITION: 12.56% for the first, 38.62% for the second.

First: O=C(c1cc2c(s1)CCC2)N1CCCC1Cn1cccn1 (stereo not given)
Second: c1cnn(Cc2ccc(CN3CCC4(CCCNC4)C3)cc2)c1 (stereo not given)
The INHIBITION of the first is higher: 17.39% for the first, 0.49% for the second.

Compared with `CN(C)c1ncc(CNC2CC(=O)N(CCc3cccc(Cl)c3)C2)s1` (stereo not given), `CCC1CN(Cc2nc(C(C)C)no2)CCC(=O)N1Cc1ccccc1` (stereo not given) is lower in INHIBITION: 35.26% for the first, 8.14% for the second.

First: CCNc1nc(C)c(C(=O)N2CCC(C(O)Cc3ccccc3)CC2)s1 (stereo not given)
Second: CCC(C)c1noc(C2CCN(C(=O)c3cccs3)CC2)n1 (stereo not given)
The INHIBITION of the first is higher: 15.73% for the first, -50.86% for the second.

Compared with `COCCN(Cc1nc2c(cnn2C)c(=O)[nH]1)Cc1ccco1`, `CCN(Cc1nc2c(cnn2C)c(=O)[nH]1)Cc1ccco1` is higher in INHIBITION: -16.42% for the first, 53.98% for the second.

Going from `COCCN(Cc1nc2c(cnn2C)c(=O)[nH]1)C(C)c1ccccc1` (stereo not given) to `COCCN(Cc1nc2c(cnn2C)c(=O)[nH]1)C(C)COC` (stereo not given), the INHIBITION falls from 68.24% to 20.57%.

First: CC(N(C)Cc1nc2c(cnn2C)c(=O)[nH]1)C(C)(C)C (stereo not given)
Second: CC(C)CN(C)Cc1nc2c(cnn2C)c(=O)[nH]1
The INHIBITION of the first is higher: 62.46% for the first, -29.44% for the second.

First: CCCS(=O)(=O)N1CCC2(CC1)CC(=O)N(Cc1cc(F)cc(F)c1)C2
Second: c1cnn(Cc2ccc(CN3CCC4(CCNCC4)C3)cc2)c1
The INHIBITION of the first is lower: 8.76% for the first, 56.79% for the second.

First: C=c1occc1=C1NC(c2cccc(CN3CCOCC3)c2)=NO1
Second: Cn1c2ccccc2c2ncn(CCN3CCOCC3)c(=O)c21
The INHIBITION of the first is lower: 1.42% for the first, 61.75% for the second.

Compared with `c1ccc(Cn2cccn2)c(CN2CCC3(CCCNC3)C2)c1` (stereo not given), `O=c1cccnn1CC1CN(Cc2ccsc2)Cc2nccn2C1` (stereo not given) is lower in INHIBITION: 31.9% for the first, -0.51% for the second.

First: Cc1cc(CN2CC[C@H]3C[C@H](C(=O)N4CCC(C)CC4)O[C@H]3C2)no1
Second: Cn1ccnc1CN1CCCN(C(=O)COC2CCCC2)CC1
The INHIBITION of the first is higher: 34.88% for the first, 28.18% for the second.

First: CCn1ccnc1CN1CCCN(C(=O)COC2CCCCC2)CC1
Second: CCn1ccnc1CN1CCCN(C(=O)COC2CCCC2)CC1
The INHIBITION of the first is lower: -2.87% for the first, 57.81% for the second.

First: Cn1ccc(NC(=O)CN2C[C@@H]3CC[C@H]2CN(S(C)(=O)=O)C3)n1
Second: CS(=O)(=O)N1Cc2nccn2CC(Cn2ncccc2=O)C1 (stereo not given)
The INHIBITION of the first is higher: 48.21% for the first, -9.42% for the second.

First: Cn1c2ccccc2c2ncn(CCCN3CCOCC3)c(=O)c21
Second: Cn1c2ccc(F)cc2c2ncn(CCN3CCOCC3)c(=O)c21
The INHIBITION of the first is higher: 23.65% for the first, -2.5% for the second.

Going from `CN1CCCN(C[C@@H]2CN(c3nc(C(N)=O)cs3)C[C@@H]2CO)CC1` to `COCCN1CCO[C@H]2CN(C(=O)c3cccs3)C[C@H]21`, the INHIBITION falls from 19.56% to 13.26%.

Going from `COCCNc1c(-c2ccc(C)cc2)c(=O)c1=O` to `Cc1n[nH]c(C)c1CCCNCc1cn(CCC(N)=O)c2ccccc12`, the INHIBITION rises from -21.29% to 42.2%.

First: O=c1cccnn1CC1CN(CC2CCCC2)Cc2nccn2C1 (stereo not given)
Second: CC(NCc1cn(CCC(N)=O)c2ccccc12)c1nncn1C (stereo not given)
The INHIBITION of the first is higher: 52.83% for the first, -81.84% for the second.

First: NC(=O)CCn1cc(CNCCCc2csc(N)n2)c2ccccc21
Second: NC(=O)CCn1cc(CNCc2csc(N)n2)c2ccccc21
The INHIBITION of the first is lower: 37.15% for the first, 72.49% for the second.

`CC(C)n1cnnc1CCNCc1cn(CCC(N)=O)c2ccccc12` was tested, and the INHIBITION was -9.3%.
